Assay results as given in PubChem BioAssay (Tox21).
Results filed as inconclusive are left out. A call without a number means that no potency is given here. A number with no mark means an inactive call. The source made the active and inactive calls. Calls come from the whole dose curve; as a rule, active = well fitted cell-killing curve with a large enough effect in the repeat runs; inconclusive = weak or mixed curves, or effect the other way; inactive = flat fitted curve, though single readings scatter.

Assays:
[1] = cAMP Responsive Elements (CRE) small molecule antagonists, cell-based qHTS assay: qHTS cell viability counter screen (AID 2060913); details: CRE-bla HEK293T viability, CellTiter-Glo luminescence, 5 h; series mostly up to 92.4 µM; note: nearly all actives have a fitted effect of over 40% in size
In short: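 CRE-bla HEK293T cells (2,000/well, 18 h) given compound plus NKH477 0.25 uM final for 3 h at 37C; viability counter-screen by CellTiter-Glo luminescence in same wells after 30 min.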

[2] = cAMP Responsive Elements (CRE) small molecule agonists, cell-based qHTS assay: qHTS cell viability counter screen (AID 2060914); details: CRE-bla HEK293T viability, CellTiter-Glo luminescence, 5 h; series mostly up to 92.4 µM; note: nearly all actives have a fitted effect of over 50% in size
In short: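 Cytotoxicity was measured as ATP luminescence (CellTiter-Glo, 30 min at room temperature) in the same wells as the CRE-bla FRET read-out. HEK293T CRE-bla cells had 3 h compound exposure at 37C/5% CO2.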

Row | SMILES | Potency [1] | Potency [2] | viability change, negative = cytotoxic [1] | activity change, negative = cytotoxicity [2]
1 | CCC(C(=O)OCCOCCN(CC)CC)c1ccccc1 (centres undefined) | inactive | inactive | – | –
2 | O=C(O)CCc1nc(-c2ccccc2)c(-c2ccccc2)o1 | inactive | inactive | – | –
3 | O=C1C=CCCC1 | inactive | inactive | – | –
4 | CCNC(=S)NCC | inactive | inactive | – | –
5 | CCN(CC)CCOc1ccccc1C(=O)CCc1ccccc1 | inactive | inactive | – | –
6 | O=C(O)c1cc(C(=O)O)cc(C(=O)O)c1 | inactive | inactive | – | –
7 | COc1ccc(OC(F)(F)F)cc1CN[C@H]1CCCN[C@H]1c1ccccc1 | inactive | inactive | – | –
8 | C/C=C/C=C/CO | inactive | inactive | – | –
9 | Cc1ccc2c(c1)OCC(=O)CO2 | inactive | inactive | – | –
10 | Cc1cccc(O)c1 | inactive | inactive | – | –
11 | CCCCCCCCCCCCCBr | inactive | inactive | – | –
12 | Cc1cccc(Nc2cc(Cl)nc(SCC(=O)O)n2)c1C | inactive | inactive | – | –
13 | COc1cc(S(N)(=O)=O)cc(C(=O)O)c1OC | inactive | inactive | – | –
14 | CC(C)=CC1CC(C)CCO1 (centres undefined) | inactive | inactive | – | –
15 | CC(=O)CC(c1ccccc1)c1c(O)c2ccccc2oc1=O (centres undefined) | inactive | inactive | – | –
16 | CCC(=O)OC(=O)CC | inactive | inactive | – | –
17 | CCOc1ccc2ccccc2c1C(=O)N[C@@H]1C(=O)N2[C@@H]1SC(C)(C)[C@@H]2C(=O)O | inactive | inactive | – | –
18 | Oc1c(Br)cc(Br)c2cccnc12 | inactive | inactive | – | –
19 | COC(=O)C1=C(C)NC(COC(N)=O)=C(C(=O)OC(C)C)C1c1cccc(Cl)c1Cl (centres undefined) | inactive | inactive | – | –
20 | COc1cc([N+](=O)[O-])ccc1N | inactive | inactive | – | –
21 | CC(C)=CCC/C(C)=C/COC=O | inactive | inactive | – | –
22 | CCCCCCC(C)O (centres undefined) | inactive | inactive | – | –
23 | CCCCC(CC)COC(=O)C(C#N)=C(c1ccccc1)c1ccccc1 (centres undefined) | inactive | inactive | – | –
24 | CC(C)[N+](C)(CCOC(=O)C1c2ccccc2Oc2ccccc21)C(C)C | inactive | inactive | – | –

Row | SMILES | Potency [1] | Potency [2] | viability change, negative = cytotoxic [1] | activity change, negative = cytotoxicity [2]
25 | CC/C=C/CCO | inactive | inactive | – | –
26 | O=C1c2ccccc2Cc2ccccc21 | inactive | inactive | – | –
27 | Cc1cccc(C)c1[N+](=O)[O-] | inactive | inactive | – | –
28 | Cc1cc(NC(=O)C2=C(O)c3ccccc3S(=O)(=O)N2C)no1 | inactive | inactive | – | –
29 | CCCCCCCCCCCC(=O)N(C)CC(=O)O | – | – | 1.91% [at 8.39 µM] | 0.181% [at 8.39 µM]
30 | CC(=O)OCC(=O)[C@H]1CC[C@H]2[C@@H]3CCC4=CC(=O)CC[C@]4(C)[C@H]3CC[C@]12C | inactive | inactive | – | –
31 | COc1cc(CCC(C)=O)ccc1O | inactive | inactive | – | –
32 | CC1=C(C/C=C(\C)CCC[C@H](C)CCC[C@H](C)CCCC(C)C)C(=O)c2ccccc2C1=O | inactive | inactive | – | –
33 | CN1CCN(C2=Nc3cc(Cl)ccc3Nc3ccccc32)CC1 | inactive | inactive | – | –
34 | C=C1[C@H]2CC[C@@H]3[C@H]2C(C)(C)CCC[C@]13C | inactive | inactive | – | –
35 | C=CC(=O)OCCOC(=O)C=C | inactive | inactive | – | –
36 | CCC(C)COC(=O)CC(C)C (centres undefined) | inactive | inactive | – | –
37 | C[CH2][Ge]([Cl])([CH2]C)[CH2]C | inactive | inactive | – | –
38 | Cc1ccc(=O)n(-c2ccccc2)c1 | inactive | inactive | – | –
39 | CC(COCCO)OCCO (centres undefined) | inactive | inactive | – | –
40 | NC(N)=NS(=O)(=O)c1ccc(N)cc1 | inactive | inactive | – | –
41 | CCCCC/C(=C\c1ccccc1)CO | inactive | inactive | – | –
42 | N#[N+]c1ccc2c(S(=O)(=O)[O-])cccc2c1O | inactive | inactive | – | –
43 | O=C(O)CN(CCCN(CC(=O)O)CC(=O)O)CC(=O)O | – | – | 0.188% [at 18.9 µM] | -8.11% [at 18.9 µM]
44 | CCN(CCC#N)c1ccc(N=Nc2ccc([N+](=O)[O-])cc2)cc1 | inactive | inactive | – | –
45 | C=C(C)CCCC | inactive | inactive | – | –
46 | Cc1ccc(Nc2nccc(N(C)c3ccc4c(C)n(C)nc4c3)n2)cc1S(N)(=O)=O | inactive | inactive | – | –
47 | O=Cc1ccc(F)c(Br)c1 | inactive | inactive | – | –
48 | CNC(=O)c1c(I)c(NC(C)=O)c(I)c(C(=O)O)c1I | inactive | inactive | – | –

Row | SMILES | Potency [1] | Potency [2] | viability change, negative = cytotoxic [1] | activity change, negative = cytotoxicity [2]
49 | CCCCCCCCCCCC(C)=O | inactive | inactive | – | –
50 | CCCCOC(=O)COc1ccc(Cl)cc1Cl | inactive | inactive | – | –
51 | OCCCCC(O)CO (centres undefined) | inactive | inactive | – | –
52 | CCC(=O)OCc1ccc(OC)cc1 | inactive | inactive | – | –
53 | CC(CO)c1ccccc1 (centres undefined) | inactive | inactive | – | –
54 | C=C(C)[C@@H]1CC=C(C)C(=O)C1 | inactive | inactive | – | –
55 | COC(=O)CCSCCC(=O)OC | inactive | inactive | – | –
56 | CN(C)CCCOC1(Cc2ccccc2)CCCCCC1 | inactive | inactive | – | –
57 | O=S1(=O)c2cccc3cccc(c23)N1CCCN1CCN(c2ccc(F)cc2)CC1 | inactive | inactive | – | –
58 | Nc1ccccn1 | inactive | inactive | – | –
59 | CCCCC(=O)O[C@]1(C(=O)CO)[C@H](C)C[C@H]2[C@@H]3CCC4=CC(=O)C=C[C@]4(C)[C@@]3(F)[C@@H](O)C[C@@]21C | inactive | inactive | – | –
60 | Cc1nc2ccc(Cl)cc2[nH]1 | inactive | inactive | – | –
61 | CCOC(=O)NNc1nncc2ccccc12 | inactive | inactive | – | –
62 | Cc1ncc[nH]1 | inactive | inactive | – | –
63 | O=C1CCCN1CCO | inactive | inactive | – | –
64 | Cc1cn([C@H]2C[C@H](N=[N+]=[N-])[C@@H](CO)O2)c(=O)[nH]c1=O | inactive | inactive | – | –
65 | O=C(O)c1cn(C2CC2)c2cc(Cl)c(F)cc2c1=O | inactive | inactive | – | –
66 | C[C@]12CC[C@H]3[C@@H](CCC4=CC(=O)CC[C@@]43C)[C@@H]1CC[C@@H]2C(=O)CO | inactive | inactive | – | –
67 | OC[C@@H](O)[C@@H](O)[C@H](O)[C@H](O)CO | inactive | inactive | – | –
68 | O=C(Cl)c1cccc(C(=O)Cl)c1 | inactive | inactive | – | –
69 | CCCC(=O)CC | inactive | inactive | – | –
70 | CCCCCCCC/C=C\CCCCCCCC(=O)OC[C@@H](O)[C@H]1OC[C@H](O)[C@H]1O | inactive | inactive | – | –
71 | C=COCCOCCOCCOC=C | inactive | inactive | – | –
72 | CC1CN(c2cc3c(cc2F)c(=O)c(C(=O)O)cn3-c2ccc(F)cc2F)CCN1 (centres undefined) | – | – | 0.301% [at 8.39 µM] | -0.163% [at 8.39 µM]

Row | SMILES | Potency [1] | Potency [2] | viability change, negative = cytotoxic [1] | activity change, negative = cytotoxicity [2]
73 | CCCCOC(=O)CCS | inactive | inactive | – | –
74 | CNCCCC12CCC(c3ccccc31)c1ccccc12 | inactive | inactive | – | –
75 | Oc1ccc(O)c2c(O)cccc12 | inactive | inactive | – | –
76 | Fc1ccc(Br)cc1 | inactive | inactive | – | –
77 | CC(C)=CCCC(C)CCOC(=O)C(C)C (centres undefined) | inactive | inactive | – | –
78 | CC1(C)C(=O)C(C)(C)C1=O | inactive | inactive | – | –
79 | Cc1onc(-c2ccccc2)c1C(=O)Cl | inactive | inactive | – | –
80 | COCCCOCCCOC | inactive | inactive | – | –
81 | CCCCOCCOCCOC(=O)CCCCC(=O)OCCOCCOCCCC | inactive | inactive | – | –
82 | CCCCN | inactive | inactive | – | –
83 | O=C(N[C@@H](Cc1ccccc1)[C@@H](O)C(=O)N1C[C@@H](O)[C@@H](O)C1)c1cc2cc(Cl)ccc2[nH]1 | inactive | inactive | – | –
84 | NNc1nc(-c2ccccc2)cs1 | inactive | inactive | – | –
85 | O=C1c2ccccc2C(=O)C1c1ccc(Br)cc1 | inactive | inactive | – | –
86 | Cc1ccccc1N1CCN(CCc2nnc3n2CCCC3)CC1 | inactive | inactive | – | –
87 | CC(C)(C)NCC(O)COc1ccc(NC(=O)NC2CCCCC2)cc1 (centres undefined) | inactive | inactive | – | –
88 | CC1CCc2c(N3CCC(O)CC3)c(F)cc3c(=O)c(C(=O)O)cn1c23 (centres undefined) | inactive | inactive | – | –
89 | COCC(O)CO (centres undefined) | inactive | inactive | – | –
90 | Cc1c(C)c2c(c(C)c1OC(=O)CCC(=O)O)CC[C@@](C)(CCC[C@H](C)CCC[C@H](C)CCCC(C)C)O2 | inactive | inactive | – | –
91 | CO[C@]1(NC(=O)CSC(F)F)C(=O)N2C(C(=O)O)=C(CSc3nnnn3CCO)CO[C@H]21 | inactive | inactive | – | –
92 | C=Cc1cccc(C)c1 | inactive | inactive | – | –
93 | N#C/C(=C1\SCC(c2ccccc2Cl)S1)n1ccnc1 (centres undefined) | inactive | inactive | – | –
94 | COc1ccc([N+](=O)[O-])cc1N | inactive | inactive | – | –
95 | COc1ccc2c(c1OC)C(=O)O[C@@H]2[C@H]1c2c(cc3c(c2OC)OCO3)CCN1C | inactive | inactive | – | –
96 | O=C(CS(=O)Cc1ccco1)NC/C=C\COc1cc(CN2CCCCC2)ccn1 (centres undefined) | inactive | inactive | – | –

Row | SMILES | Potency [1] | Potency [2] | viability change, negative = cytotoxic [1] | activity change, negative = cytotoxicity [2]
97 | CCC(=O)CC | inactive | inactive | – | –
98 | NS(=O)(=O)c1cc(C2(O)NC(=O)c3ccccc32)ccc1Cl (centres undefined) | inactive | inactive | – | –
99 | OC[C@H]1O[C@@H](Oc2ccc(O)cc2)[C@H](O)[C@@H](O)[C@@H]1O | inactive | inactive | – | –
100 | COc1cc(OC)cc(OC)c1 | inactive | inactive | – | –
101 | CC(C)N(C)C | inactive | inactive | – | –
102 | CCCCCCN | inactive | inactive | – | –
103 | COc1cc(-c2ccc(N=C=O)c(OC)c2)ccc1N=C=O | inactive | inactive | – | –
104 | C=CCCCCCCCCCC | inactive | inactive | – | –
105 | CN(C)C=O | inactive | inactive | – | –
106 | COS(C)(=O)=O | inactive | inactive | – | –
107 | Cc1cc(NS(=O)(=O)c2ccc(N)cc2)nc(C)n1 | inactive | inactive | – | –
108 | CCC/C=C/CO | inactive | inactive | – | –
109 | O=C1c2ccccc2-c2ccccc21 | inactive | inactive | – | –
110 | COc1ccc(C(=O)N2CCN(CC(=O)N3CCOCC3)CC2)cc1 | inactive | inactive | – | –
111 | c1ccc2cnncc2c1 | inactive | inactive | – | –
112 | CC(C)CC(O)Cc1ccccc1 (centres undefined) | inactive | inactive | – | –
113 | O=C(/C=C/c1ccccc1)OCc1ccccc1 | inactive | inactive | – | –
114 | O=C(O)c1cc(O)c2c(c1)C(=O)c1cccc(O)c1C2=O | inactive | inactive | – | –
115 | CCCCCCCCCCCCSCCOCCO | inactive | inactive | – | –
116 | CC(C)n1c(/C=C/[C@@H](O)C[C@@H](O)CC(=O)O)c(-c2ccc(F)cc2)c2ccccc21 | inactive | inactive | – | –
117 | CCn1cc(C(=O)O)c(=O)c2cnc(N3CCCC3)nc21 | – | – | 3.75% [at 8.39 µM] | -22.5% [at 8.39 µM]
